Results published in PubChem BioAssay (NCATS).
Results filed as inconclusive are left out. The source made the active and inactive calls. Unless noted, calls come from the whole dose curve; as a rule, active = well fitted curve in the direction sought with a large enough effect; inconclusive = small, poorly fitted or top-dose-only effect, or another doubt; inactive = no such curve, though single readings can be large; an effect the other way counts as inactive or inconclusive.

What was measured:
[1] = target: Lysosomal acid glucosylceramidase (Homo sapiens) (UniProt P04062); assay: Glucocerebrosidase-p2 (AID 348; in the data active = potency below about 10 µM; note: potency is the fitted concentration of half-maximal effect); conditions: purified GBA, blue fluorogenic substrate, 40 min
Lysosomal acid glucosylceramidase (Homo sapiens), sequence (P04062 whole entry, looked up): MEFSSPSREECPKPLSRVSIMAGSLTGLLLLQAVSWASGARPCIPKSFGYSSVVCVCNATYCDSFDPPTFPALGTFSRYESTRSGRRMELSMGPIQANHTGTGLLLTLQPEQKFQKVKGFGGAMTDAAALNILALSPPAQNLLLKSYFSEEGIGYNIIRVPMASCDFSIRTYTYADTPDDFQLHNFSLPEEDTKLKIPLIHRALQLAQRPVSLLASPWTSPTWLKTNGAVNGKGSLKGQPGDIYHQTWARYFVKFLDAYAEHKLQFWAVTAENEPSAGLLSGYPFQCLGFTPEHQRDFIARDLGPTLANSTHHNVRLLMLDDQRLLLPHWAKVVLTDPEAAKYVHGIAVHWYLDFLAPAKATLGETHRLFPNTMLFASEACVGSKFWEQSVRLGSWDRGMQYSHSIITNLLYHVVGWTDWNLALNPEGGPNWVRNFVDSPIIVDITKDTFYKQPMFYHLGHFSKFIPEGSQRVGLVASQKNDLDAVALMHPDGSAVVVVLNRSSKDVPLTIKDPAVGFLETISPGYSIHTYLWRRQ
Procedure, shortened: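 Normal human glucocerebrosidase (0.2 nM) with blue fluorogenic substrate (80 uM final) in citrate/phosphate pH 5.9 with 10mM sodium taurocholate, 0.01% tween-20; 40 min RT, NaOH/glycine stop; fluorescence Ex 365/Em 440; AC50 from a titration from 0.6 nM upwards.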

[2] = AP1 Signaling Pathway (AID 357; active = well fitted curve in either direction with a large enough effect, not every such curve was filed as active;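 note: ME-180 reporter cells stimulated with EGF at its EC50 level; % is set by controls: 0 for no effect and ±100 for the full control effect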); conditions: ME-180 AP-1-bla reporter, EGF-induced, beta-lactamase ratio, 5 h; at 7.69 µM (top of the series) unless noted
Procedure, shortened: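 Read-out was the 460nm/530nm emission ratio (excitation 405nm) after CCF4 loading for 2.5 hours at room temperature. Cells carried an AP-1-driven beta-lactamase reporter, were stimulated with EC50 EGF plus compound for 5 hours, and AC50 values came from titrations.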

[3] = target: Cytochrome P450 1A2 (Homo sapiens) (UniProt P05177); assay: p450-cyp1a2 (AID 410; calls by dose curve; note: potency is the fitted concentration of half-maximal effect;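 for activity change, negative = inhibition: -100% = full effect of reference inhibitor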); conditions: recombinant CYP1A2, luciferin-ME demethylation, luminescence; series mostly up to 57 µM
Cytochrome P450 1A2 (Homo sapiens), sequence (P05177 whole entry, looked up): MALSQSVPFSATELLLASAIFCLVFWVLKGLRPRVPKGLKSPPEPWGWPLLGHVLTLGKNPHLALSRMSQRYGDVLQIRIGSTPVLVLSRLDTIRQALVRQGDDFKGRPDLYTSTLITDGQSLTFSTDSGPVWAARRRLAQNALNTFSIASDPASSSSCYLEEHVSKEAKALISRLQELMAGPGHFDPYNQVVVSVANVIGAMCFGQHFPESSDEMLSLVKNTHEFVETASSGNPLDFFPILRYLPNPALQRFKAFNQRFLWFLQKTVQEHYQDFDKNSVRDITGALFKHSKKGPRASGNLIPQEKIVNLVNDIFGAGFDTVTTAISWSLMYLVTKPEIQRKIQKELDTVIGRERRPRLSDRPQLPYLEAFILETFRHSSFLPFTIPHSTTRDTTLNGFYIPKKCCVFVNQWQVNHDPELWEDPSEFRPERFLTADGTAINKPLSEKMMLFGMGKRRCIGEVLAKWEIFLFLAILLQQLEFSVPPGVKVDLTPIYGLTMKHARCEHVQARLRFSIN
Procedure, shortened: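 O-Demethylation of luciferin 6' methyl ether by human CYP1A2 is monitored as luciferase luminescence. Substrate sits at Km (100uM); enzyme is 20nM. Values are scaled to 57 uM furafylline as maximal inhibition.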

[4] = NFAT Signaling Pathway (AID 444; active = well fitted curve in either direction with a large enough effect, not every such curve was filed as active;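 note: carbachol stimulus at about its EC50 of 1 µM final; % is set by controls: 0 for no effect and ±100 for the full control effect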); conditions: Jurkat NFAT-bla M1, carbachol, beta-lactamase ratio, 5 h; at 7.69 µM (top of the series) unless noted
Procedure, shortened: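 Read-out: CCF4 FRET ratio (460 nm/530 nm) after 1 h RT dye loading, used for %activity and AC50 from titration series. Cells: Jurkat NFAT-β-lactamase/M1 line, treated with compound plus 1 uM carbachol for 5 h, 37 °C.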

[5] = Stat Signaling Pathway (AID 446; active = well fitted curve in either direction with a large enough effect, not every such curve was filed as active;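 note: ME-180 cervical cancer cells given 40 pM IL-6 alongside compound; SIE-controlled beta-lactamase reporter measured as 460/530 nm FRET emission ratio; % is set by controls: 0 for no effect and ±100 for the full control effect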); conditions: ME-180 SIE beta-lactamase reporter, IL-6 stimulated, 5 h; at 7.69 µM (top of the series) unless noted
Procedure, shortened: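 Overnight-plated ME-180 cells bearing a STAT Inducible Element beta-lactamase reporter; 5 h co-exposure to compound and 40 pM IL-6; values normalized to 300 pM IL-6 and 125 nM JAK inhibitor controls.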

[6] = target: Glucocorticoid receptor (Homo sapiens) (UniProt P04150); assay: GR-GFP Redistribution (AID 450;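 active = compounds whose dose series gives a full or clear partial fitted curve of increased nuclear translocation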; note: potency is the fitted concentration of half-maximal effect); conditions: U2OS GR-GFP nuclear translocation, laser cytometry, 2 h
Glucocorticoid receptor (Homo sapiens), sequence (P04150 whole entry, looked up, the tested form may be a part): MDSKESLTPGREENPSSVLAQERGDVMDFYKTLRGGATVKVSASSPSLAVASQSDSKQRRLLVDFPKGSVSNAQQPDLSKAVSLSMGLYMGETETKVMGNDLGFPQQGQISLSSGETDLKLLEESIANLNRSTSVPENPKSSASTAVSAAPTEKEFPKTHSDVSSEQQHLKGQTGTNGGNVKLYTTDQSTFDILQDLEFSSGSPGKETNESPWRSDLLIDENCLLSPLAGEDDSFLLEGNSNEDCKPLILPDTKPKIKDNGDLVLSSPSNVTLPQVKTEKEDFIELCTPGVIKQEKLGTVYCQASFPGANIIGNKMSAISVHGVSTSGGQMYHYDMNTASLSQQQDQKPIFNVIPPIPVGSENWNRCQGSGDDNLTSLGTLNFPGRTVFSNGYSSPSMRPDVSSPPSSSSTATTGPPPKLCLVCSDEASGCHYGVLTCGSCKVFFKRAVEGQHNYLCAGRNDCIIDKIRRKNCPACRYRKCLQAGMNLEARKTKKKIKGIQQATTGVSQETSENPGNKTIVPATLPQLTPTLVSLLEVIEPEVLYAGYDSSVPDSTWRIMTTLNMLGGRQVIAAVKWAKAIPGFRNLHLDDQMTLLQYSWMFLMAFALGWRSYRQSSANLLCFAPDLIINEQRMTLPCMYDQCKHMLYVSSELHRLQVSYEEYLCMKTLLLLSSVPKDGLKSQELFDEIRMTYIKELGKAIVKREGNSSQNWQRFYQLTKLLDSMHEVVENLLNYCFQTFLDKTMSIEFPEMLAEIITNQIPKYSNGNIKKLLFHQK

[7] = target: Glucocorticoid receptor (Homo sapiens) (UniProt P04150); assay: GR-EFC Redistribution (AID 451; calls by dose curve; note: potency is the fitted concentration of half-maximal effect); conditions: CHO-K1 GR-EFC translocation, beta-gal luminescence, 2 h
Procedure, shortened: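 Translocation of GR-ED fusion to nuclear EA restores b-gal, read by luminescence after 1 h room-temperature detection. Engineered CHO-K1 biosensor cells, 1,000/well, exposed 2 h at 37 C to titrations up to 46 uM final.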

[8] = target: Cytochrome P450 2C9 (Homo sapiens) (UniProt P11712); assay: qHTS Assay for Inhibitors and Substrates of Cytochrome P450 2C9 (AID 883); conditions: recombinant CYP2C9, luciferin-H luminescence, 60 min; series mostly up to 57.1 µM; note: potency is the fitted concentration of half-maximal effect; nearly all actives have a fitted effect of over 60% in size
Cytochrome P450 2C9 (Homo sapiens), sequence (P11712 whole entry, looked up): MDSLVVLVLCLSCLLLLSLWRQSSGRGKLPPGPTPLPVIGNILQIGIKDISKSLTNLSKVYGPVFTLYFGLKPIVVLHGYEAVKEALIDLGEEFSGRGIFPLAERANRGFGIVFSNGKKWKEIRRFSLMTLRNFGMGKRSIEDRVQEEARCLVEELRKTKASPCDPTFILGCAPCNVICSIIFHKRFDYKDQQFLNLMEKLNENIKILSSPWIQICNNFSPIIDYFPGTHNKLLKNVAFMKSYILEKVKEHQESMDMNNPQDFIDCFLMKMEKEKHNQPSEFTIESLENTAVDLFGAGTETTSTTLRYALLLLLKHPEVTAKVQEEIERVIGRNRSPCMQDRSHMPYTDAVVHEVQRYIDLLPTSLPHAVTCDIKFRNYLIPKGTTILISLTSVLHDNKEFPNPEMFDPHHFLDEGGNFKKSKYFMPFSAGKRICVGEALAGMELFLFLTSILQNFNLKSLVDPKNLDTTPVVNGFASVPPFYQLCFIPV
Procedure, shortened: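 Turnover of Luciferin-H (100uM, KM) by 10nM human CYP2C9 was measured over 60 min at 37C with NADPH regeneration; inhibitors and some substrates reduce luminescence. Data normalized to sulphaphenazole 57uM.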

[9] = target: Cytochrome P450 3A4 (Homo sapiens) (UniProt P08684); assay: qHTS Assay for Inhibitors and Substrates of Cytochrome P450 3A4 (AID 884); conditions: recombinant CYP3A4, Luciferin-PPXE luminescence; series mostly up to 57.1 µM; note: potency is the fitted concentration of half-maximal effect; nearly all actives have a fitted effect of over 50% in size
Cytochrome P450 3A4 (Homo sapiens), sequence (P08684 whole entry, looked up): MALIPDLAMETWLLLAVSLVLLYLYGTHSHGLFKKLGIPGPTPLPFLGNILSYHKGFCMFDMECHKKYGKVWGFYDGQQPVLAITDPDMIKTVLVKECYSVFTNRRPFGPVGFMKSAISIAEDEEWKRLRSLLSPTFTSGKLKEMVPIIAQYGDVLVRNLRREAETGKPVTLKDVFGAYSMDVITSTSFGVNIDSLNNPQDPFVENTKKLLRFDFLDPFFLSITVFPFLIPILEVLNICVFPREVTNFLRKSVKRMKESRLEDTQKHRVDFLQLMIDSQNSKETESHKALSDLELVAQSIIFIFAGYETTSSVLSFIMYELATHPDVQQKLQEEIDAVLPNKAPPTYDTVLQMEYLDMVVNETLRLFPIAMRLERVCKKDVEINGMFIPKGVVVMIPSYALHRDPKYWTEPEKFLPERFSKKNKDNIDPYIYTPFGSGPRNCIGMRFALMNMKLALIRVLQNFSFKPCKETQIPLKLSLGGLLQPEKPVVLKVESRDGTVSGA
Procedure, shortened: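 Luminescent readout of luciferin produced by CYP3A4 (20 nM) dealkylation of Luciferin-PPXE, 25 uM (its KM). NADPH-driven reaction ran 60 min at RT after 10 min compound preincubation; data scaled to 57 uM ketoconazole as 100% inhibition.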

[10] = target: Cytochrome P450 3A4 (Homo sapiens) (UniProt P08684); assay: qHTS Assay for Activators of Cytochrome P450 3A4 (AID 885); conditions: recombinant CYP3A4, Luciferin-PPXE luminescence, 60 min; series mostly up to 57.1 µM; note: nearly all actives have a fitted effect of over 65% in size
Procedure, shortened: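 Using 20nM recombinant human CYP3A4 in potassium phosphate (200mM), substrate Luciferin-PPXE at 25uM, luminescent luciferin detection followed a 60-min RT NADPH reaction; data scaled to 57 uM ketoconazole.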

[11] = target: Cytochrome P450 2C19 (Homo sapiens) (UniProt P33261); assay: qHTS Assay for Inhibitors and Substrates of Cytochrome P450 2C19 (AID 899); conditions: recombinant CYP2C19, luciferin-H EGE luminescence; series mostly up to 57.1 µM; note: potency is the fitted concentration of half-maximal effect; nearly all actives have a fitted effect of over 60% in size
Cytochrome P450 2C19 (Homo sapiens), sequence (P33261 whole entry, looked up): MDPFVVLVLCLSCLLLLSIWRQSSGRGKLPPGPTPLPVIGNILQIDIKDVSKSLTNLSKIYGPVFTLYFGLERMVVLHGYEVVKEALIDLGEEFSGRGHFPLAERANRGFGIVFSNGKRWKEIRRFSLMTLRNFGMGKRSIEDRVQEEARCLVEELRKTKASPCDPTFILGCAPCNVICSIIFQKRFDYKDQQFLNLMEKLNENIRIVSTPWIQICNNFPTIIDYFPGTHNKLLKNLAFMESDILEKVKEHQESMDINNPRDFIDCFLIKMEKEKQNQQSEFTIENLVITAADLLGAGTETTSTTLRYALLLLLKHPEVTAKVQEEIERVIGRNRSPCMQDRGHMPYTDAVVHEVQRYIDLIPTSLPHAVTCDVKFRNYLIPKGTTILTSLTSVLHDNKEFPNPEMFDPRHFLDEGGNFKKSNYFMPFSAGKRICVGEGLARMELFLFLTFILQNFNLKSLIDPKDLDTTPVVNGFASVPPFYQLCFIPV
Procedure, shortened: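 Reactions contain 5nM enzyme, 10uM Luciferin-H EGE (KM) and 50mM KPO4; compound preincubates 10 min at 37C, NADPH regeneration starts turnover for 60 min. Luminescence after detection reagent gives activity.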

[12] = Confirmation and Secondary Assay for Modulators of Hemoglobin Beta Chain Splicing at IVS2 654 locus (AID 910); conditions: HeLa EGFP-654 splicing reporter, GFP fluorescence, 48 h; series mostly up to 38.3 µM;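 note: HeLa cells stably carrying EGFP split by mutant beta-globin IVS2-654 intron; per-well total GFP intensity by laser scanning cytometry after 2-day treatment; % of control where 0% means no effect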
Procedure, shortened: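 Readout: per-well total peak green fluorescence (488 nm ex, 500–520 nm em) from objects 5–250 µm, reflecting correct splicing of an EGFP-654 reporter. Compounds were applied for 2 days at 37 °C to overnight-plated HeLa EGFP-654 cells; controls were DMSO and 500 nM IVS2-654 PNA.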

[13] = Confirmation and Secondary Assay for Modulators of Hemoglobin Beta Chain Splicing at IVS2 705 locus (AID 930); conditions: HeLa EGFP-705 splicing reporter, GFP fluorescence, 48 h; series mostly up to 38.3 µM;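 note: HeLa cells stably expressing the EGFP-705 splicing reporter; GFP fluorescence per well restored by corrected splicing of the IVS2-705 intron in EGFP; % of control where 0% means no effect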
Procedure, shortened: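 Per-well GFP, captured at 1 x 8 µm resolution with 488 nm excitation, served as the read-out for HeLa EGFP-705 cells incubated 2 days with test compound versus DMSO.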

[14] = qHTS Assay for Lipid Storage Modulators (AID 1519; calls by dose curve); conditions: Drosophila S3 cells, BODIPY lipid droplet/cell ratio, laser cytometry, cells loaded with oleic acid; for activity change, negative = inhibition: at 57.5 µM (top of the series)
Procedure, shortened: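 Cells seeded at 5,000 per well were treated with compounds over a concentration series and loaded with oleic acid (400 uM, as added). Lipid droplet fluorescence (488 nm excitation, 500-530 nm channel) was read by laser-scanning cytometry and normalized to 20 uM Triacsin C.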

[15] = target: Ubiquitin carboxyl-terminal hydrolase 1 (Homo sapiens) (UniProt O94782); assay: Inhibitors of USP1/UAF1: Pilot qHTS (AID 504865); conditions: purified USP1/UAF1, Ub-rhodamine cleavage fluorescence; series mostly up to 54.9 µM;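 note: rhodamine fluorescence freed from ubiquitin-rhodamine substrate followed over time; top concentration of the series differs between compounds; % is set by controls: 0 for no effect and ±100 for the full control effect; nearly all actives have a fitted effect of over 35% in size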
Ubiquitin carboxyl-terminal hydrolase 1 (Homo sapiens), sequence (O94782 whole entry, looked up): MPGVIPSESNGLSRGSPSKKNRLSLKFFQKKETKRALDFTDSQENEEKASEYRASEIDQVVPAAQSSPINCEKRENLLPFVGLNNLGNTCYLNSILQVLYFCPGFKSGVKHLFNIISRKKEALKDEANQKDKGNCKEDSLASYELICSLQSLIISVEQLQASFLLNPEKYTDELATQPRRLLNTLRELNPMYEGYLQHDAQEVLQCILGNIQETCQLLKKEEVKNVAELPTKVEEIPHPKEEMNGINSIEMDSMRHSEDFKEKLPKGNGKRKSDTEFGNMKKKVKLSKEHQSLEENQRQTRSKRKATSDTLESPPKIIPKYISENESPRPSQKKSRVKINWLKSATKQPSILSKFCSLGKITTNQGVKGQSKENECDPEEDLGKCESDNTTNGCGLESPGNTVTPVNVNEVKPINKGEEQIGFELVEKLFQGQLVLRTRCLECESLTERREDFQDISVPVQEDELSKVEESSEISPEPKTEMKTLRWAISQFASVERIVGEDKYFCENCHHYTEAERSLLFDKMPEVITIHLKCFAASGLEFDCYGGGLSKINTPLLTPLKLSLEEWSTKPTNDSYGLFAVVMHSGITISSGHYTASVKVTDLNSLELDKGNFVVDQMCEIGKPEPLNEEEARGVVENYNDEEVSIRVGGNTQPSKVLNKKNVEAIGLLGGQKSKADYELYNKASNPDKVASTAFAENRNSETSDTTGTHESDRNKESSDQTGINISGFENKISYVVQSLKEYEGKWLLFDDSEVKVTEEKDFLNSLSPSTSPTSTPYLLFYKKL
Procedure, shortened: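 In 50mM HEPES pH 7.8 containing 0.5mM EDTA, 1mM TCEP, 0.1 mg/ml BSA and 0.01% Tween-20, 1nM USP1/UAF1 is exposed to compound for 15 min, then Ub-Rho (150nM final) is added and fluorescence is read over time.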

[16] = Primary qHTS for small molecule stabilizers of the endoplasmic reticulum resident proteome: Secreted ER Calcium Modulated Protein (SERCaMP) assay (AID 1508630); conditions: SH-SY5Y GLuc-SERCaMP (Gaussia luciferase released on ER calcium loss) secretion, thapsigargin, luminescence; series mostly up to 38.4 µM; note: % is set by controls: 0 for no effect and ±100 for the full control effect
Procedure, shortened: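 The SH-SY5Y reporter protocol was run at 3 concentrations up to 38.3 uM (primary) or 11 concentrations (follow-up): 16 h compound, 100 nM thapsigargin for 4 h, then extracellular luciferase luminescence.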

[17] = target: 3',5'-cyclic-AMP phosphodiesterase 4B (Homo sapiens) (UniProt Q07343); assay: qHTS Assay for Inhibitors of PDE-IV (AID 607; active = well fitted activation curve with a large enough effect in the main read-out, with a control signal flat, not every such curve was filed as active; note: % of control where 0% means no effect); conditions: HEK293 ACTOne CNG channel cells, membrane potential fluorescence; series mostly up to 22.9 µM
3',5'-cyclic-AMP phosphodiesterase 4B (Homo sapiens), sequence (Q07343 whole entry, looked up): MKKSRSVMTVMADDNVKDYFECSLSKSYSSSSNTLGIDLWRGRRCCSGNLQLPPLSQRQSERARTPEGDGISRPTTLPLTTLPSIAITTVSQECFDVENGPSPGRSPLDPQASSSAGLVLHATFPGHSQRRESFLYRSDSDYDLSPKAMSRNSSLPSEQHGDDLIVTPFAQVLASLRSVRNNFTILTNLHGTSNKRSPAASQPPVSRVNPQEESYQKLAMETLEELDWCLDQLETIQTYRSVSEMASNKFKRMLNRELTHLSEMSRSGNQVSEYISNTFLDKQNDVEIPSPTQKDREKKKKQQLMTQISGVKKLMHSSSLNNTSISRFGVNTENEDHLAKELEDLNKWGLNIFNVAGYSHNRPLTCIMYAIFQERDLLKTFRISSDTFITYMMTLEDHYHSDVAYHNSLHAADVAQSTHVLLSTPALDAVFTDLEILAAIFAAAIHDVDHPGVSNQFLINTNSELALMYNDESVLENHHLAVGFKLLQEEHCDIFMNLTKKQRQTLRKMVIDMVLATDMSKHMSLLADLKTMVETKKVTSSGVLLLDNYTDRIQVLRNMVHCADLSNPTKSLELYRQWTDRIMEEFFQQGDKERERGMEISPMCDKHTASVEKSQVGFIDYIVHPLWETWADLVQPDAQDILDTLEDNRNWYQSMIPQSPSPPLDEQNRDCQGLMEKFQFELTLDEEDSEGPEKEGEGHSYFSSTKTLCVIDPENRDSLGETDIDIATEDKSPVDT
Procedure, shortened: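 Live HEK293 cells with a modified cyclic nucleotide-gated (CNG) channel report intracellular cAMP via membrane-potential dye fluorescence (ex 535/em 590 nm). Endogenous PDE-IV was targeted. Compounds were tested at up to 22.9 uM final; RO 20-1724 100 uM served as control.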

[18] = target: Mitogen-activated protein kinase 10 (Mus musculus) (UniProt Q61831); assay: JNK3 AlphaScreen Assay (AID 530; active = well fitted curve in either direction with a large enough effect, not every such curve was filed as active); conditions: JNK3 lysate, c-Jun phosphorylation; series mostly up to 57.1 µM
Procedure, shortened: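 qHTS titrations with 15 min compound pre-incubation before adding ATP (10 uM final). Read-out: AlphaScreen of Ser73-phosphorylated biotin-GST-cJun using HepG2 lysate JNK3 activated by IL-1β and TNFα.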

[19] = qHTS Assay for Identification of Small Molecule Agonists for Hypoxia Response Element Signaling Pathway (AID 914; active = well fitted activation curve with a large enough effect in the signal ratio, with a control signal flat, not every such curve was filed as active; the % refers to the signal ratio; note: potency is the fitted concentration of half-maximal effect); conditions: ME-180 (cervical carcinoma) HRE-bla reporter, beta-lactamase ratio, CoCl2, 17 h; activation: stronger effect = higher value
Procedure, shortened: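 In Opti-MEM containing 0.5% dialyzed FBS and 10 mM HEPES, ME-180 HRE-bla cells received a compound titration and EC50 CoCl2. They were incubated 17 hours, then CCF4-loaded 2.5 hours at room temperature before ratio reading.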

[20] = measured here: cell count channel max response
[21] = measured here: lipid channel max response

COc1ccc2[nH]cc(CCNc3ncncc3-c3ccc(N(C)C)cc3)c2c1
inactive: Potency [1] > 11.4 µM | activity change, negative = inhibition [2] -27.6% | activity change, negative = inhibition [4] 4.01% | activity, negative = inhibition [5] -7.73% | Potency [6] > 46 µM | Potency [7] > 46 µM | Potency [10] | outcome [12] | outcome [13] | activity change, negative = inhibition [14] 5.88% | Potency [15] | Potency [16]
5.01%: max response [14, 20]
active: Potency [3] 0.251 µM | Potency [8] 0.501 µM | Potency [9] 0.501 µM | Potency [11] 1.58 µM
11%: max response [14, 21]

Cc1cccc(CNc2ccnc(-c3cccnc3)n2)c1
active: Potency [3] 0.126 µM | Potency [9] 0.501 µM | Potency [11] 2.51 µM
inactive: Potency [1] > 11.4 µM | activity change, negative = inhibition [2] -18.1% | activity change, negative = inhibition [4] 10.6% | activity, negative = inhibition [5] 1.1% | Potency [6] > 46 µM | Potency [7] > 46 µM | Potency [17] | Potency [10] | outcome [12] | outcome [13] | activity change, negative = inhibition [14] 8.22% | Potency [16]
-7.71%: max response [14, 20]
-5.64%: max response [14, 21]

COc1ncc2nc(-c3cccs3)c(=O)n(-c3ccccc3)c2n1
-2.75%: max response [14, 21]
-0.0529%: max response [14, 20]
inactive: Potency [1] > 11.4 µM | activity change, negative = inhibition [2] -4.36% | activity change, negative = inhibition [4] -4.96% | activity, negative = inhibition [5] 17.5% | Potency [6] > 9.22 µM | Potency [7] > 46 µM | outcome [18] | Potency [17] | activity change, negative = inhibition [14] -3.04% | Potency [16]
active: Potency [3] 2 µM | Potency [19] 3.16 µM

c1ccc(CNc2ccnc(-c3ccoc3)n2)cc1
15%: max response [14, 21]
7.25%: max response [14, 20]
active: Potency [3] 2.51 µM
inactive: Potency [1] > 11.4 µM | activity change, negative = inhibition [2] -4.42% | activity change, negative = inhibition [4] 4.39% | activity, negative = inhibition [5] 10.2% | Potency [6] > 46 µM | Potency [7] > 46 µM | outcome [18] | Potency [10] | outcome [12] | outcome [13] | activity change, negative = inhibition [14] 9.38% | Potency [16]

Cc1cnc(CNc2ncncc2-c2ccccc2C(F)(F)F)cn1
inactive: Potency [1] > 11.4 µM | activity change, negative = inhibition [2] -6.17% | Potency [3] | activity change, negative = inhibition [4] 2.1% | activity, negative = inhibition [5] -1.72% | Potency [6] > 46 µM | Potency [7] > 46 µM | outcome [18] | Potency [17] | Potency [10] | outcome [12] | outcome [13] | activity change, negative = inhibition [14] 7.68% | Potency [16]
18.6%: max response [14, 20]
28.1%: max response [14, 21]

COc1cccc(-c2cncnc2N(C)Cc2ccco2)c1
38%: max response [14, 20]
active: Potency [3] 10 µM | Potency [9] 2.51 µM | Potency [11] 7.94 µM
41.1%: max response [14, 21]
inactive: Potency [1] > 11.4 µM | activity change, negative = inhibition [2] -8.71% | activity change, negative = inhibition [4] -25.9% | activity, negative = inhibition [5] 7.72% | Potency [6] > 46 µM | outcome [18] | Potency [17] | Potency [10] | activity change, negative = inhibition [14] 6.72% | Potency [15] | Potency [16]
